Experimental data reported in PubChem BioAssay AID1778 (Sanford-Burnham Center for Chemical Genomics, 2009).
The whole screen tested about 290,000 compounds, of which about 260 (0.09%) were called active. No stated cut-off is given here; in the data, active means inhibition above about 50%; inactive means the rest. For the sample, actives were picked, then their nearest neighbours and some compounds at random. Measured potencies and affinities stand elsewhere.

Molecular target: Kappa-type opioid receptor (Homo sapiens) (UniProt P41145)
Sequence (P41145 whole entry, looked up): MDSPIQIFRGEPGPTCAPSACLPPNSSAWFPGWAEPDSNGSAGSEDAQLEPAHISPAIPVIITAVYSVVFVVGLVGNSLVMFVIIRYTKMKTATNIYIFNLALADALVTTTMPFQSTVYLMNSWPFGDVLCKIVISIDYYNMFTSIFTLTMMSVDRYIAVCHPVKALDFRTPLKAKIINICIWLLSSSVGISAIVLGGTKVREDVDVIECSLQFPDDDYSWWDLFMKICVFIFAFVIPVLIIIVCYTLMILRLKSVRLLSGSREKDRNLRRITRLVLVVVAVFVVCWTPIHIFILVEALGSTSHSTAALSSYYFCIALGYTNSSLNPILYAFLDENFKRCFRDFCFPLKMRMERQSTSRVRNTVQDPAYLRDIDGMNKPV
Assay: KOR antagonists, beta-arrestin recruitment, cell-based, luminescence, uHTS (AID 1778)
Settings: antagonist mode, stronger effect = higher value; at 10 µM unless noted

inhibition, active:
Cc1ccc(C(=O)Sc2cccccc2=O)cc1 88.3%, CCOC(=O)C(C(=O)OCC)c1cc(Br)c2noc3c2c1C(=O)c1ccccc1-3 68.5%, Cc1ccc(S(=O)(=O)Nc2cccc3ncccc23)s1 107%, Cc1ccccc1NC(=O)COC(=O)c1ccc(S(C)(=O)=O)c([N+](=O)[O-])c1 53.9% [at 20 µM]

inhibition, inactive:
O=C(OCn1ncc(Cl)c(Cl)c1=O)c1ccc(F)cc1 5.2%, CCC(=O)Nc1ccc(NC(=O)c2cccc3ccccc23)cc1 -36.8% [at 20 µM], Cn1cnnc1SCC(=O)Nc1ccc(OC(F)F)cc1 -3.3%, Cc1cccc(CN2CCN(C(=S)Nc3ccccc3)CC2)c1 -33.1% [at 20 µM], Cc1[nH]nc2c1C(c1ccccc1F)CC(=O)N2 (configuration not stated) -21.3%, c1cncc(-c2cn(C[C@H]3CC[C@@H]([C@@H]4CC[C@H](Cn5cc(-c6cccnc6)nn5)O4)O3)nn2)c1 -10.8% [at 20 µM], CC(=O)NC(Cc1cc(C)ccc1C)C(=O)N1CCN(C(=O)c2ccc([N+](=O)[O-])cc2)CC1 (configuration not stated) -2.4%, CCC(C)(C)NC(=O)C1CCN(c2nc(OC)nc(OC)n2)CC1 -16.1%, Cc1ccc(/C=C2\SC(=S)N(c3c(C)n(C)n(-c4ccccc4)c3=O)C2=O)cc1 -2.4%, COc1ccc(N(CC(=O)Nc2ccc(S(=O)(=O)N3CCOCC3)cc2)S(=O)(=O)c2ccccc2)cc1 -0.6%, CC(=O)/C(=N\Nc1cccc(Cl)c1)Sc1cccc2cccnc12 9.1%, CN1/C(=C\C=C2/C(=O)Oc3ccccc3C2=O)C(C)(C)c2ccccc21 -18.4%, COc1cccc(CNC(=O)C2CCC(CNS(=O)(=O)c3cccc4cccnc34)CC2)c1 (configuration not stated) 27.1%, CCOc1cc(/C=C2\SC(=N)N(c3nccs3)C2=O)ccc1OCCN1CCOCC1 -3.5%, Cc1ccc(OCc2cccc(S(=O)(=O)N(C)C)c2)c([N+](=O)[O-])n1 -0.3%, C[C@@H]1CCC[C@]2(O[C@H](CCO)C[C@H](O)[C@H]2O)O1 47.9%, O=C1C(Cl)=C(Nc2ccccc2)C(=O)c2ccccc21 15.5%, COc1cc(CNS(=O)(=O)c2ccc3c(c2)CC(C)N3C(=O)C2CCC2)cc(OC)c1OC (configuration not stated) -10.7%, Cc1nc2scc(-c3ccccc3)c2c(=O)n1N -2.3%, COc1ccc(NC(=O)CSc2nc3sc(C)cc3c(=O)n2C)c(OC)c1 -25.7%, COc1ccc(N(C(=O)c2ccco2)S(=O)(=O)c2ccccc2)cc1 -19.2%, Cc1ccc(OCc2ccccc2C)c([N+](=O)[O-])n1 -33%, O=C1COc2ccc(-c3csc(=Nc4ccc(OC(F)F)cc4)n3CC3CCCO3)cc2N1 (configuration not stated) 14.3%, COc1ccc(OC)c(-n2c(SCC(C)=O)nnc2-c2cccc(S(=O)(=O)N(C)C)c2)c1 21.3%, COc1cccc(N2C(=O)C3C(C2=O)C3(c2ccccc2)c2ccccc2)c1 (configuration not stated) -3.2%, CC1(C)CC(=O)C(/C=N/c2ncccc2C(=O)O)=C(O)C1 -24.7%, CCNC(=S)N=Nc1c(O)n(Cc2ccc(Cl)cc2)c2ccccc12 -4.3%, CC(=O)Nc1cccc(NC(=O)COc2nncc3ccccc23)c1 13.2%, CCCCN1C(=O)C2(OCCCO2)c2cccc(C)c21 -40.4% [at 20 µM], COC(=O)c1ccc(OC(=O)c2cccnc2SC)cc1 -3.6%, COc1cc(/C=C2\SC(=S)N(NC(=O)c3ccc(O)cc3)C2=O)ccc1O 47.2%, CCN1CCN(CC(=O)N2N=C(c3cccs3)CC2c2ccc(F)cc2)C(=O)C1=O (configuration not stated) 0.6%, CCc1nn(CC(=O)NCCCN(C)Cc2ccccc2)c(=O)c2cc3sc(C)cc3n12 1.9%, CC1CCN(CC(=O)Nc2ccccc2Sc2ccccc2)CC1 -8%, Oc1c(C=Nc2cccnc2)sc2ccccc12 -24.2%, CCN(CC)CCCN=Cc1c(-c2ccccc2)[nH]n(-c2nc3ccccc3s2)c1=O 2.1%, Cc1ccc2oc(Nc3nc(C)c(C)c(C)n3)nc2c1 6.8%, COc1ccc(N=Nc2ccc3ccccc3c2)c(O)c1 -6.2% [at 20 µM], Cc1ccc(Sc2cc(NCCCO)c([N+](=O)[O-])c3nonc23)cc1 5.8%, COc1ccc(S(=O)(=O)N2CCN(c3ccccn3)CC2)cc1[N+](=O)[O-] 5.2%, NS(=O)(=O)c1ccc(CCNC(=O)CSc2nc3ccsc3c(=O)n2CC2CCC(C(=O)O)CC2)cc1 (configuration not stated) -14.6%, CCCc1nc2sc3c(=O)n(N)cnc3c2c2c1CCCC2 -14.5%, CC(NCCC(c1ccccc1)c1ccccc1)c1ccccc1 (configuration not stated) -18.9%, COC(=O)Cc1cc(=O)n(-c2nc3ccccc3[nH]2)[nH]1 21.2%, Oc1c(C(c2cccs2)N2CCN(c3ccccc3)CC2)ccc2cccnc12 (configuration not stated) 2.5%, NNC(=O)c1ccc(CSc2cccc3cccnc23)cc1 -21.6%, CCCNC(=S)N1CCN(c2nc(-c3ccc(C)cc3)cs2)CC1 -15.3% [at 20 µM], Cn1cccc1CNC(=S)Nc1ccccc1Cl 28.1%, COCc1nnc(NC(=O)CCCOc2ccccc2OC)s1 -4.2%, O=C(Nc1cccc(C(=O)O)c1)/C(=C\c1ccccc1)NC(=O)c1cccc2ccccc12 -20.3% [at 20 µM], N#CC(C#N)=C1C=CC=CN1/C(=C\c1ccccc1)C(=O)c1cccs1 -1%, Cc1cc(NC(=O)c2cc(C3CC3)on2)n(-c2ccccc2)n1 -9.5%, C#CCOCCOCCOCCNc1nc(N2CCN(C(=O)[C@H](Cc3ccc(O)cc3)n3cc([C@@H](N)CC(C)C)nn3)CC2)nc(N2CCN(C(=O)[C@H](Cc3cc4ccccc4[nH]3)n3cc([C@@H](N)CC(C)C)nn3)CC2)n1 10.8%, COc1cc2c(cc1OC)C1(CCCC1)CNC2C (configuration not stated) 7.4%, CC(=O)c1ccc(NC(=S)N2CCCC(CO)C2)cc1 (configuration not stated) 35.3%, O=C(N/N=C/c1cc2cc3c(cc2nc1Cl)OCO3)c1ccncc1 -14.5%, O=C(O)c1ccccc1Nc1cc(Cl)c2nonc2c1[N+](=O)[O-] 34.1%, O=C(COc1ccccc1)Nc1nnc(S(=O)(=O)N2CCCC2)s1 -9.4%, O=C1CNC(=S)N1c1nc2ccccc2s1 18.9%, O=C(Oc1ccc(Cl)c2cccnc12)c1ccco1 6.4%, CCCN(CCC)CC(O)Cn1cc(/C=C/C(=O)c2ccccc2)c2ccccc21 (configuration not stated) 19%, Cc1ccc(NC(=O)c2cc(N3C(=O)CCC3=O)ccc2N2CCOCC2)cc1 -2.1% [at 20 µM], Cc1nc(Cl)c(C(=O)NCc2ccccc2)c(C)c1Cl 7.6%, CC(C)Cc1nc2oc3c(Cl)ncnc3c2c2c1CCC2 32.2%, COc1ccc(CNC(=O)C2CCN(S(=O)(=O)c3cccc4nonc34)CC2)cc1 -3.2%, C/C(=N\S(=O)(=O)c1ccc(C)cc1)NC(=S)Nc1ccc(C)cc1 -12%, Oc1c(C(c2ccccn2)N2CCCCC2)cc(Cl)c2cccnc12 (configuration not stated) -6.4%, Cc1c(C(=O)O)[nH]c2c1C(=O)CC(c1ccc(C(C)(C)C)cc1)C2 (configuration not stated) 14.6%, S=C(Nc1ccc(Oc2ccccc2)cc1)Nc1cccnc1 -26.6% [at 20 µM], C/C(=N\NC(=O)Cc1ccc(Cl)cc1)c1ccccc1O -29.7% [at 20 µM], O=C(NNC1=Nc2ccccc2SC1)c1ccc(F)cc1 30.4%, Cc1ccccc1Cn1cc(NC(=O)CCCn2nc([N+](=O)[O-])cc2C)cn1 16.3%, O=C(CCN1C(=O)S/C(=C/c2ccc(Cl)cc2)C1=O)N1CCOCC1 36.7%, Cc1ccnc(NC(=O)CCC(=O)N(CC(=O)NC2CCCCC2)CC2CCCO2)c1 (configuration not stated) 11%, O=C1CN(C(=O)COC(=O)CCNS(=O)(=O)c2ccc(Cl)cc2)c2ccccc2N1 -18.1%, COc1cc2c(cc1OC)C1(CCCC1)CNC2c1ccc([N+](=O)[O-])cc1 (configuration not stated) -8.4%, Cn1ccnc1SCc1nc2c(cnn2-c2ccccc2)c(=O)[nH]1 -17.7%, Cc1ccc(-c2onc(C)c2C)cc1S(=O)(=O)N1CC(C)Oc2ccccc21 (configuration not stated) -11.7%, CCc1nnc(NC(=O)c2ccc3ccccc3n2)s1 0.1%, CCN1CCN(C(=S)c2ccc(Cl)cc2)CC1 12.5%, CCS(=O)(=O)c1ccc(OC)c(N=Nc2ccc(O)c3ncccc23)c1 1.8%, COCCSc1nnc(NC(=O)CSc2ccccc2)s1 -18.1%, CCOC(=O)c1[nH]c(C)c(C(=O)OCc2c(C)noc2C)c1C -46%, CC(NC(=O)Cn1cc(C(F)(F)F)ccc1=O)c1ccc(F)cc1 (configuration not stated) -19.7%, Cc1cc(NS(=O)(=O)c2ccc(NC(=O)c3ccc(Cl)cc3Cl)cc2)no1 -5.5%, N=C1/C(=C\c2ccc(-c3cccc(Cl)c3)o2)C(=O)N=C2SC=C(c3ccccc3)N12 29.8%, O=S(=O)(Nc1cccc2ccccc12)c1ccccc1 -10.6%, O=C(NCc1ccco1)c1cccc(C(F)(F)F)c1 -35.4% [at 20 µM]
